# Records with an inconclusive call do not appear. A call without a number means that no potency is given here. The source made the active and inactive calls. Calls come from the whole dose curve; as a rule, active = well fitted curve in the direction sought with a large enough effect; inconclusive = small, poorly fitted or top-dose-only effect, or effect the other way, or another doubt; inactive = no such curve, though single readings can be large or run the other way.
# Target: Epidermal growth factor receptor (Homo sapiens) (UniProt P00533)
# Sequence (P00533 whole entry T790M/L858R, looked up): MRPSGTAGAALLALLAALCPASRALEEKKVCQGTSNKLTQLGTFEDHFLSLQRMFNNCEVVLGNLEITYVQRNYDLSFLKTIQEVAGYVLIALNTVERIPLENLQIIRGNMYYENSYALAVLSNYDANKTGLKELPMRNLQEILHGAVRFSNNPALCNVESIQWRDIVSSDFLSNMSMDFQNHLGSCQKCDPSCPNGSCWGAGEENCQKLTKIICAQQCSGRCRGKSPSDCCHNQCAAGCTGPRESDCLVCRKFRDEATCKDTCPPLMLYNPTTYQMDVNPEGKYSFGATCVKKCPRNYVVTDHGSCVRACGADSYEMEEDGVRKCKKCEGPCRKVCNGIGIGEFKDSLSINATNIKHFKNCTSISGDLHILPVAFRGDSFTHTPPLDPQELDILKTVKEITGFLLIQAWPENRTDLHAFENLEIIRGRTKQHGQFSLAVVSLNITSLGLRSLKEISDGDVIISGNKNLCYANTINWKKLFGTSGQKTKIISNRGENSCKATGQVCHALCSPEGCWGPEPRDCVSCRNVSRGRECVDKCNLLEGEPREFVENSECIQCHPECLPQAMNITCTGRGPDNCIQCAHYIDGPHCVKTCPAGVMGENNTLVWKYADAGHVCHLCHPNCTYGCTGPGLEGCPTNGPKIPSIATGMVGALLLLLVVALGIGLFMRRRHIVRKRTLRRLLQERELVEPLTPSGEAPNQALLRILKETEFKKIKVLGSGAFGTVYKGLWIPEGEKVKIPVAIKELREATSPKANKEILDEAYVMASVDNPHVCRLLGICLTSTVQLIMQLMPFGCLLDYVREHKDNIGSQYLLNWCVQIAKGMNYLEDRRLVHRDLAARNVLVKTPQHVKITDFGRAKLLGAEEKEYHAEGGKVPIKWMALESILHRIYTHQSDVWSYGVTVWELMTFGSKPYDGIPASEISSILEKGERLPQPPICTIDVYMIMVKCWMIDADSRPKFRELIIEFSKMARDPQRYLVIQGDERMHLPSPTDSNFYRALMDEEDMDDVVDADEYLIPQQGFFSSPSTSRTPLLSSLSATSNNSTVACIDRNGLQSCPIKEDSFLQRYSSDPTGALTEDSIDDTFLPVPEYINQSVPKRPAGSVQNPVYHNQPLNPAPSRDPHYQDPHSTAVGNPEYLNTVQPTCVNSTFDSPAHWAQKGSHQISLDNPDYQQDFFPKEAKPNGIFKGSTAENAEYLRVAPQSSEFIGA
# Assay: Assay for Inhibitors of the ERK Signaling Pathway using a Homogeneous Screening Assay: EGFR T790M/L858R Kinase Inhibition
# Conditions: series mostly up to 65.8 µM
# Excerpt: qHTS Assay for Inhibitors of the ERK Signaling Pathway using a Homogeneous Screening Assay
# NIH Chemical Genomics Center [NCGC]
# NIH Molecular Libraries Screening Centers Network [MLSCN]
# Assay Submitter (PI): Dr. Wei Zheng, NCGC/NIH
# The Ras/extracellular-signal-regulated kinase (ERK) mitogen activated protein (MAP) kinase signaling pathway (ERK1/2 cascade) plays is a key role in transmitting signals from the cell surface to the nucleus (Nishida and Gotoh 1993; Chang and Karin, 2001). The cascade is initiated by the small G-protein Ras, which recruits Raf […], where activation occurs. Alternatively, this pathway can be activated by elevating intracellular cAMP.
# Activation of the ERK pathway is essential in increased cell division and cell survival. Sustained and constitutive activation of the ERK pathway, however, has been linked to uncontrolled cell proliferation, increased cell survival, and tumor progression. Thus, the ERK has been as an attractive target for cancer chemotherapy in the past few years (Sebolt-Leopold and Herrera, 2004). Given its physiological and pathological importance, assessment of ERK phosphorylation has been broadly performed in both basic research and drug discovery. Most assays for the measurement of ERK phosphorylation use the antibody-based detection methods, such as western blot and ELISA. These assays require multiple reagent additions with cell wash steps and are not suitable for high-throughput screening.
# The current cell-based ERK phosphorylation assay was performed using AlphaScreen platform. AlphaScreen is a two bead-based proximity-dependent chemical energy transfer luminescent assay platform. The assay reagents (ERK SureFire(TM) kit) were supplied from TGR BioSciences (Australia). In the presence of specific antibodies, phosphorylated ERK will bring "donor" and "acceptor" beads to a proximity range (<200 nm), and subsequently lead a chemical luminescent reaction upon exciting donor beads with 680 nm laser. To validate pathway hits from the cell-based assay, enzyme assays consisting of EGFR tyrosine kinase, Raf and MEK were used as a means of deciphering the enzymes of target for the prioritized group of compounds derived from the HEK-293 cell based assay. The compounds were tested against significant members of the ERK signaling pathway EGFR and EGFR mutants (EGFR L858R, EGFR T790M, and EGFR L858R T790M). In order to establish the specificity of the prioritized compounds for EGFR and EGFR mutants, the compounds were also assayed against other important ERK signaling pathway enzymes, c-RAF and MEK-1.
# NCGC Assay Protocol Summary:
# The HTRF kinase assay (components supplied as kit by Cisbio) was chosen for the EGFR and EGFR mutant enzyme assays that applied the time resolved fluorescence resonance energy transfer (TR-FRET) principle. A peptide substrate is labeled with a biotin that can bind to XL665 labeled streptavidin and the anti-phosphoresidue antibody is labeled with Eu+. Upon phosphorylation of the substrate, the antibody binds to phosphorylated substrate that enables TR-FRET detection in homogenous assay format.
# An HTRF Kinease TK assay kit (Cisbio, Bedford, MA) was used to develop the EGFR and EGFR mutant assays (Harbert et al., 2008. Harbert C, Marshall J, Soh S, Steger K. Development of a HTRF Kinase Assay for Determination of Syk Activity. Current Chemical Genomics. 1: 20-26. 2008). EGFR and EGFR mutants were obtained from Invitrogen. The assay buffer was composed of 50 mM HEPES (pH 7.0), 5 mM MgCl2, 5mM DTT, 0.1 % NaN3, 0.1 % BSA and 0.1 mM orthovanadate.
# The HTRF assays were preformed according to the HTRF Kinease TK kit. Optimization for each enzyme was preformed in 384 well format (data not included). All reagents were dispensed into 1536 well plates.
# (1) Enzyme, […] EGFR at 3 nM final
# (2) Compound, 22 nl, Library Compounds in 0.128 to 10 mM titration series or control
# (3) Reagent, 1.5 ul 10 uM ATP and 0.25 uM substrate final
# (4) Incubation for 30 min, Ambient conditions
# […]
row,Structure (SMILES),Potency
1,N#C/C(=C(/N)Sc1ccc(N)cc1)c1ccccc1C(F)(F)F,inactive
2,Cc1ccc2nc(=O)c(NNc3ccccc3)cnc2c1,3.55 µM (active)
3,O=C1c2ccccc2C(=O)c2c(NCCCN(CCO)CCO)cccc21,inactive
4,Cn1c(=O)[nH]c2nnc(-c3ccc(Cl)c(Cl)c3)nc2c1=O,inactive
5,Fc1ccc(Nc2ncnc3sc4c(c23)CCC4)cc1F,inactive
6,COc1ccc(C(=O)c2ccc(Cl)c([N+](=O)[O-])c2)cc1,inactive
7,Cn1nc(-c2ccccn2)nc2c(=O)n(C)c(=O)nc1-2,inactive
8,CS(=O)(=O)CCNCc1nc(-c2ccc3ncnc(Nc4ccc(OCc5cccc(F)c5)c(Cl)c4)c3c2)cs1,inactive
9,CCN(CC)CCC(=O)Nc1cccc2c1C(=O)c1ccccc1C2=O,inactive
10,CNc1cccc2c1C(=O)c1ccccc1C2=O,inactive
11,Cc1ccc(NNc2c(C)nc3ccccc3nc2=O)cc1,inactive
12,O=C(Nc1nc(-c2ccccc2)cs1)c1ccc(N2CCOCC2)c([N+](=O)[O-])c1,inactive
13,Cc1nc2ccccc2nc(=O)c1NNc1ccccc1,3.16 µM (active)
14,Cn1nc(-c2ccc(Cl)cc2)nc2c(=O)n(C)c(=O)nc1-2,inactive
15,CCn1c(=O)c2[nH]c(-c3ccccc3)nc2n(CC)c1=O,inactive
